According to the supplement of paper PMC6555819:

Legend:
Assay in all cases: PBM binding z-score (relative to random genomic background probes); higher = stronger binding; sequences stand for … in GC…GCGATTGACAGCGTAGAATGAAGG
[1] = tested on: FXR:RXRa (NR concentration 270 nM, RXRa partner concentration 90 nM)
Summary of the method: (§1)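 Custom Agilent 4×180K protein-binding microarrays carried double-stranded probes, each with a 34-nt variable region. These regions held direct-repeat seeds, single-nucleotide variants, half-site ablations and random human genomic background sequences. Ligand-free nuclear receptor dimers were incubated on the arrays for 1 h, antibodies against each partner (one per run) detected binding, and scanned fluorescence was regression-normalized. Binding z-scores take the random background probes as reference.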

[2] = tested on: LXRa:RXRa (NR concentration 270 nM, RXRa partner concentration 90 nM)
Summary of the method: as §1

[3] = tested on: LXRa homodimer (NR concentration 270 nM)
Summary of the method: as §1

[4] = tested on: LXRb:RXRa (NR concentration 270 nM, RXRa partner concentration 90 nM)
Summary of the method: as §1

[5] = tested on: LXRb homodimer (NR concentration 270 nM)
Summary of the method: as §1

[6] = tested on: PPARa:RXRa (NR concentration 270 nM, RXRa partner concentration 90 nM)
Summary of the method: as §1

[7] = tested on: PPARg:RXRa (NR concentration 180 nM, RXRa partner concentration 90 nM)
Summary of the method: as §1

[8] = tested on: PPARg:RXRa 270nM:90nM, anti-RXR (NR concentration 270 nM, RXRa partner concentration 90 nM)
Summary of the method: as §1

[9] = tested on: PPARg:RXRa 30nM:10nM, anti-RXR (NR concentration 30 nM, RXRa partner concentration 10 nM)
Summary of the method: as §1

[10] = tested on: PPARg:RXRa 90nM:30nM, anti-RXR (NR concentration 90 nM, RXRa partner concentration 30 nM)
Summary of the method: as §1

[11] = tested on: PPARg:RXRa DBDmut IVT, anti-RXR (DBD mutation: RXRa K156A/R161A, NR concentration 270 nM, RXRa partner concentration 90 nM)
Summary of the method: as §1

[12] = tested on: PPARg:RXRa IVT, anti-PPARg (NR concentration 270 nM, RXRa partner concentration 90 nM)
Summary of the method: as §1

[13] = tested on: PPARg DBDmut:RXRa IVT, anti-PPARg (DBD mutation: PPARg1 K132A/R137A, NR concentration 270 nM, RXRa partner concentration 90 nM)
Summary of the method: as §1

[14] = tested on: PPARg DBDmut IVT, anti-PPARg (DBD mutation: PPARg1 K132A/R137A, NR concentration 270 nM)
Summary of the method: as §1

[15] = tested on: PPARg homodimer (NR concentration 180 nM)
Summary of the method: as §1

[16] = tested on: PXR:RXRa (NR concentration 270 nM, RXRa partner concentration 90 nM)
Summary of the method: as §1

[17] = tested on: PXR homodimer (NR concentration 270 nM)
Summary of the method: as §1

[18] = tested on: RARa:RXR (NR concentration 270 nM, RXRa partner concentration 90 nM)
Summary of the method: as §1

[19] = tested on: RARa homodimer (NR concentration 270 nM)
Summary of the method: as §1

[20] = tested on: RARb:RXRa (NR concentration 270 nM, RXRa partner concentration 90 nM)
Summary of the method: as §1

Sequence | PBM binding z-score [1] | PBM binding z-score [2] | PBM binding z-score [3] | PBM binding z-score [4] | PBM binding z-score [5] | PBM binding z-score [6] | PBM binding z-score [7] | PBM binding z-score [8] | PBM binding z-score [9] | PBM binding z-score [10] | PBM binding z-score [11] | PBM binding z-score [12] | PBM binding z-score [13] | PBM binding z-score [14] | PBM binding z-score [15] | PBM binding z-score [16] | PBM binding z-score [17] | PBM binding z-score [18] | PBM binding z-score [19] | PBM binding z-score [20]
CCGACTGGGGGAGAAAGGTTACCATACCATCCGG | 1.31 | 1.61 | 0.182 | 2.9 | 4.09 | 3.66 | 3.97 | 6.01 | 4.46 | 6.42 | 1.08 | 2.68 | 1.16 | 2.68 | 1.76 | 2 | 0.501 | 2.74 | 0.727 | 1.68
CCTAGTTGGTCAGGAGGTTACACACCGGATATGA | 0.491 | 0.633 | 0.538 | 1.02 | 0.258 | 1.5 | 1.14 | 1.4 | 0.448 | 1.07 | 0.814 | 1.65 | 0.504 | 0.527 | 1.84 | 0.862 | 0.653 | 1.38 | 0.725 | 1.47
CCTATTAGATGACCATAAGGGCAACCGAAGCTCG | 0.824 | 0.35 | 0.303 | 0.273 | 0.565 | 0.419 | 0.753 | 0.324 | 0.147 | 0.0156 | -0.108 | 0.24 | 0.781 | -0.21 | 1.46 | 0.624 | 0.912 | 0.938 | 2.1 | 1.4
TGAATGAGGTTAAAGATCAGGGCACGTGGCGTCG | 2.95 | 2.69 | 0.0826 | 1.81 | 0.456 | 4.53 | 5.69 | 6.11 | 4.67 | 6.24 | 2.37 | 3.82 | 1.31 | 1.27 | 0.587 | 2.32 | 0.062 | 3.3 | 0.14 | 2.41
GCTGCTAGGTCAGTTTGGTCAGCTAACGGGTACG | 1.08 | 0.563 | -0.212 | 0.437 | 0.134 | 0.943 | 0.183 | 0.678 | -0.304 | 0.407 | 2.93 | 2 | -0.859 | -0.221 | 0.433 | 0.0587 | -0.275 | 0.504 | -0.322 | 3.1
TGAATGACGTTATAAGATCAGGGAACGTTGCAAA | -0.0798 | -0.0437 | -0.351 | -0.274 | -0.245 | -0.16 | 0.208 | 0.0909 | 0.775 | 0.526 | -1.22 | -0.257 | 1.11 | 0.502 | 0.0586 | -0.0188 | -0.13 | 0.166 | 0.18 | -0.286
CCTACTGGGCAATTCAGAGGTCATTGATCATATG | 2.49 | 4.41 | 6.82 | 3.68 | 0.374 | 3.51 | 0.682 | 2.06 | 0.0551 | 0.942 | 1.37 | 1.97 | 0.00726 | -0.498 | 2.09 | 4.71 | 2.44 | 4.45 | 0.887 | 2.82
ACTATTAGTTGACTTAGGGAAACCGATACGACGC | 0.197 | 0.155 | 0.512 | 0.0262 | 0.742 | -0.255 | 0.843 | 0.171 | 0.193 | 0.259 | 0.323 | 0.25 | 1.26 | 1.45 | 0.412 | -0.145 | 0.319 | 0.0911 | 0.75 | 0.0734
TATACAGGGTCAAAGGCCAGCGTACGAATGTCGA | 7.47 | 6.28 | 2.26 | 4.8 | 2.36 | 6.28 | 8.39 | 7.25 | 5.73 | 7.51 | 2.18 | 4.79 | 2.29 | 0.981 | 3.54 | 4.34 | 0.322 | 6.38 | 1.26 | 4.46
GGAACGAGAGCATTCGAGTTGATAGCATGGCGAT | -0.374 | -1.05 | -0.97 | -1.11 | -1.55 | -0.713 | 0.37 | -0.536 | -0.607 | -0.728 | 0.00852 | -0.503 | -0.558 | -0.483 | -1.19 | 0.237 | -0.766 | -0.817 | -0.746 | -0.633
ATCTCTAGGTAAAAATAGTTCAGTGAATGCAAAT | 0.334 | 4.28 | 0.864 | 0.965 | 0.656 | 0.534 | 0.601 | 0.436 | 0.563 | 0.283 | 1.13 | 1.46 | 0.671 | 1.22 | 0.455 | 0.922 | 1.12 | 0.59 | 1.51 | 0.993
ACTATTAGTTGAGTCGAGGGCAACCGATAGGTTG | 0.84 | 0.505 | 0.226 | 0.34 | 0.349 | 0.703 | 0.466 | 0.452 | 0.0326 | 0.43 | 0.363 | 0.962 | 0.679 | 0.368 | 0.693 | 1.34 | 0.315 | 0.785 | 0.945 | 1.14
CCGACCGGGGCAGAAAGGTTACCATACCATCCGG | 0.539 | 0.79 | -0.149 | 0.91 | -1.19 | 1.89 | 0.899 | 1.07 | -0.267 | 0.343 | -0.478 | -0.0375 | -0.85 | -1.32 | 0.496 | 1.16 | -0.029 | 1.83 | -0.144 | 2.06
AGAACGAGGGCAGGCTGAGTTGATAGCAGAGTAG | -0.312 | -0.562 | -0.661 | -0.676 | -1.05 | 0.187 | 0.64 | 0.432 | -0.189 | -0.155 | 2 | 1.53 | 0.0574 | -0.0164 | -0.517 | 0.169 | -0.0945 | -0.281 | -0.536 | 1.63
